Measurements taken from PMC7819943, “Rice protein-binding microarrays: a tool to detect cis-acting elements near promoter regions in rice”.
In all, about 35,000 sequences were measured (“fluorescence intensity (a.u.)”: median about 10,000, highest 2% from about 52,000 on). The entries come from a sample that favours the highest values as a whole.

Each sequence was assayed against T1, OsWOX13 (Oryza sativa, UniProt Q5QMM3 1-267) (assay: protein-binding microarray (RPBM); PBS, 2% BSA, 51.3 ng/ul salmon testes DNA, 50 uM zinc acetate, 200 nM TF, 25 C, 1 h; high values mean tight binding). Conditions: protein: recombinant; tags: N-terminal polyhistidine and DsRed monomer fusion (pET32a); label: CyDye5-dUTP incorporated in the synthesized complementary strand; 3' TTTTT single-stranded linker to array surface; dsDNA, one strand shown.
T1 sequence: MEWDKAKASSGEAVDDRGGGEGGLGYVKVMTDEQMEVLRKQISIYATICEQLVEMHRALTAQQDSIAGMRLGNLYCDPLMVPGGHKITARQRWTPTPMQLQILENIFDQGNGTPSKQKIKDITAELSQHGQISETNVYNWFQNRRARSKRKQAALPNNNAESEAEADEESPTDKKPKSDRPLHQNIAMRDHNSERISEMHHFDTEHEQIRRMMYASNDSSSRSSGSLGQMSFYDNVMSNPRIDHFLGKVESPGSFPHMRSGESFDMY
Procedure, shortened: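 Polyhistidine-tagged DsRed fusions of transcription factors, joined at the N-terminus, were expressed in E. coli BL21-CodonPlus and isolated on Ni–NTA. They were incubated at 200 nM for 1 h at 25 °C on a custom Agilent array, double-stranded and BSA-blocked, in PBS with 2% BSA, salmon testes DNA and 50 µM zinc acetate. The binding signal is per-feature fluorescence intensity (arbitrary units) read on an Axon 4000B scanner after washing.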
In the case of “TTGATAATTGGGCACCTATGCCCGACACATAAAACACACTCGGAGTCACCTAGTGCAG”, the binding signal is reported as 22200 fluorescence intensity (a.u.).
“TTGTGATTTGTTAGAATTGTATTTTACAATGTGTAGTATGCGGAGTCACCTAGTGCAG” was tested, and the binding signal was 39800 fluorescence intensity (a.u.).
With “GGTAATGATTTAACACCACCTAATTTATTTTGAACAAGCTCGGAGTCACCTAGTGCAG” the binding signal was 20500 fluorescence intensity (a.u.).
With “TGCTTTGATTTTACGTCACATACACATGGTGATGCTTCAACGGAGTCACCTAGTGCAG” the binding signal was 6250 fluorescence intensity (a.u.).
With “CCAAATGATTAATTTGGAGGACTTATTTGGACGTTTTGAACGGAGTCACCTAGTGCAG” the binding signal was 42300 fluorescence intensity (a.u.).
For “CACTATCTGATCCTAATTACACACTGATGCAGGGGTAAATCGGAGTCACCTAGTGCAG”, the binding signal was 3790 fluorescence intensity (a.u.).
“TGGTATATTAATTATTTCCTTTCCTTCCTTTCCCTTCCGACGGAGTCACCTAGTGCAG” was tested, and the binding signal was 5690 fluorescence intensity (a.u.).
“CCAGATTGAGCTGTTGCGCACCACCATCCTGACCAGCTGCCGGAGTCACCTAGTGCAG” was tested, and the binding signal was 17400 fluorescence intensity (a.u.).
With “TCTAATTAATCCATGATTAGCCTATGTGATGCTACAGTAACGGAGTCACCTAGTGCAG” the binding signal was 25100 fluorescence intensity (a.u.).
“ATGTAAATCAATTGTTTAGTGTTGGATCTATAAGCAACATCGGAGTCACCTAGTGCAG” was tested, and the binding signal was 4370 fluorescence intensity (a.u.).
In the case of “GATTATGATTTGGAGAAAATTGCATCCATAAAACATTAATCGGAGTCACCTAGTGCAG”, the binding signal is reported as 8000 fluorescence intensity (a.u.).
For “TGTTAGATGATAAAACATGATTAATATTTTATGTGTGACTCGGAGTCACCTAGTGCAG”, the binding signal was 4360 fluorescence intensity (a.u.).
“CGTCTAATTAAGCGTAGACGATCTGATTCGCTAGCTCGCACGGAGTCACCTAGTGCAG” was tested, and the binding signal was 10600 fluorescence intensity (a.u.).
“TTATAATTAGAACTTTTATATGTGTGTTATGCACGACTTACGGAGTCACCTAGTGCAG” was tested, and the binding signal was 4050 fluorescence intensity (a.u.).
With “CGGTCATCAATCTCATCAGCTACATCCCAAAGGGGAATCACGGAGTCACCTAGTGCAG” the binding signal was 5580 fluorescence intensity (a.u.).
“TTTAATCACTAATTAATTGTTGATTAGCGGCAAGTGTGACCGGAGTCACCTAGTGCAG” was tested, and the binding signal was 63800 fluorescence intensity (a.u.).
With “TTACAAGACTTTCAATTATTATCCACATTTATATAGATGTCGGAGTCACCTAGTGCAG” the binding signal was 7150 fluorescence intensity (a.u.).
With “TTGATACTCTGATGATTGTAAAGTAAATTGTTTGAAATTTCGGAGTCACCTAGTGCAG” the binding signal was 9650 fluorescence intensity (a.u.).
For “AGTGATTATAATATTGTTCACAAATTTACAAACCTCTCATCGGAGTCACCTAGTGCAG”, the binding signal was 36700 fluorescence intensity (a.u.).
In the case of “TACTAAATTGACTATGGACGATTTAGAGCTCGTAGTTGGCCGGAGTCACCTAGTGCAG”, the binding signal is reported as 53600 fluorescence intensity (a.u.).
“ACATGTTAATTTTAACATTGACTAATAGTAAGTAGTGAGCCGGAGTCACCTAGTGCAG” was tested, and the binding signal was 25000 fluorescence intensity (a.u.).
With “TCCAAAATCAATCAATTAAAACCCATAGTTATTGTTGACTCGGAGTCACCTAGTGCAG” the binding signal was 53500 fluorescence intensity (a.u.).
“CTTTGATTACATCAAGCCACTGAATTATCAGTTATAATCTCGGAGTCACCTAGTGCAG” was tested, and the binding signal was 23100 fluorescence intensity (a.u.).
With “CCGAAATTTGTCTCTTAATCATATACCGCACTTTCTGCCACGGAGTCACCTAGTGCAG” the binding signal was 16100 fluorescence intensity (a.u.).
“AATTGTTTGATTGAAATTAATGTACTCTTGAATGGATAAACGGAGTCACCTAGTGCAG” was tested, and the binding signal was 32600 fluorescence intensity (a.u.).
In the case of “ATAATAAGTTAAAACCTAATCAATCATACGCTAATGACTTCGGAGTCACCTAGTGCAG”, the binding signal is reported as 6780 fluorescence intensity (a.u.).
“TATTAATTGGATAAAGTCATCTATATTAATGTGGATAATACGGAGTCACCTAGTGCAG” was tested, and the binding signal was 17600 fluorescence intensity (a.u.).
“CGGTAGTGATTGATTCGGATGATTTCACCAGTAGGATTGGCGGAGTCACCTAGTGCAG” was tested, and the binding signal was 65300 fluorescence intensity (a.u.).
For “TTAACTGATTGATGCTCAAGTGGATTGATCGATTTTGTTGCGGAGTCACCTAGTGCAG”, the binding signal was 65500 fluorescence intensity (a.u.).
In the case of “ATGATTGTGATTTATATTTTGAAATAAAGAGAGTAGTAATCGGAGTCACCTAGTGCAG”, the binding signal is reported as 50500 fluorescence intensity (a.u.).
In the case of “CGCCGTAACAATCAGAACCAATCATGCTCTATGTGTAGTTCGGAGTCACCTAGTGCAG”, the binding signal is reported as 30300 fluorescence intensity (a.u.).
“AATAAAATAAATGATCAAATGAATTATGAAAACTCGTGACCGGAGTCACCTAGTGCAG” was tested, and the binding signal was 5260 fluorescence intensity (a.u.).
In the case of “AAAATAAATTTGACTGTGAATATACGTTAACTGGTCATAGCGGAGTCACCTAGTGCAG”, the binding signal is reported as 23100 fluorescence intensity (a.u.).
“CATTAATTAGATTGAGACAGTACTGAGATGATTGCCGCCCCGGAGTCACCTAGTGCAG” was tested, and the binding signal was 65200 fluorescence intensity (a.u.).
For “AGAAATATTCAATCAAGCTACTGCGCACATATATCTTTATCGGAGTCACCTAGTGCAG”, the binding signal was 9630 fluorescence intensity (a.u.).
For “ATTTATAAATTGATTTGGAGCACAGATCGATACGTGCAGACGGAGTCACCTAGTGCAG”, the binding signal was 53400 fluorescence intensity (a.u.).
“CAAATAAACAGGGTTCAGTCAAACTCAAGTGAATGAATTGCGGAGTCACCTAGTGCAG” was tested, and the binding signal was 11500 fluorescence intensity (a.u.).
For “ATTATTATAAATTATTTCCTCCGTTTCACAATGTAAGTCACGGAGTCACCTAGTGCAG”, the binding signal was 5530 fluorescence intensity (a.u.).
“CGCTTGATCTGGGGTGGGGTCGCGAGTGGTGGAGGAGGTGCGGAGTCACCTAGTGCAG” was tested, and the binding signal was 3600 fluorescence intensity (a.u.).
With “AATAACTGATAAAAGATATATGATTTTGGAGAAATGTGTGCGGAGTCACCTAGTGCAG” the binding signal was 26100 fluorescence intensity (a.u.).
In the case of “ATCACACCCTAAATTGACTGTATTTGTGCTGAATTTTACACGGAGTCACCTAGTGCAG”, the binding signal is reported as 12300 fluorescence intensity (a.u.).
For “ATATTTAATTATTATTTTAATAAAACTAATTTGGTAATGTCGGAGTCACCTAGTGCAG”, the binding signal was 25700 fluorescence intensity (a.u.).
In the case of “AGCAAAATTGATTGCTAATCTTCGGTGTCCAGCAGAGCCCCGGAGTCACCTAGTGCAG”, the binding signal is reported as 64900 fluorescence intensity (a.u.).
